NLRP3 yeast inh – blocks the NALP3 inflammasome reconstituted in yeast. Yeast reconstituted NLRP3/ASC/caspase-1, beta-gal luminescence, 24 h. 330,000 tested, 0.39% active. inhibition, % at 10 µM;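 active = inhibition of 50% or more; inactive = inhibition below 50%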;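 also: plate controls were induced DMSO wells for no effect and uninduced yeast grown without galactose for full effect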
TIM10 inh – growth inhibitors of TIM10 yeast strain; AID 463195; S. cerevisiae TIM10 strain growth, BacTiter-Glo luminescence, 24 h; 330,000 tested, 1.4% active; inhibition, % at 10 µM;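 active = inhibition of 40% or more at the single tested concentration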;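 also: wild-type TIM10 isogenic control strain grown at permissive 25 °C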
SKKanGAS inh – SKKanGAS growth inhibition. 300,000 tested, 1.3% active. inhibition, % at 7.5 µM. AID 1662. S. pyogenes SKKanGAS, kanamycin growth, BacTiter-Glo, 6 h;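 active = mean replicate score, as percent of positive control median, at least 50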;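 also: strain carries kanamycin resistance gene driven by streptokinase promoter and grows in 40 µg/ml kanamycin; loss of luminescence reflects streptokinase promoter inhibition or plain growth inhibition; 0% = median of DMSO wells and 100% = positive control at its reference dose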
tim23-1 inh – inhibits growth of tim23-1 mutant yeast. 330,000 tested, 1.3% active. inhibition, % at 20 µM. S. cerevisiae tim23-1 growth, BacTiter-Glo luminescence, 24 h;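 active = growth inhibition of the mutant yeast at or above 50%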;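 also: temperature-sensitive mutant grown at 25 °C; plate controls were DMSO-treated mutant yeast for no effect and medium wells lacking yeast for full effect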
tim10-1 inh – growth inhibitors of tim10-1 mutant yeast | S. cerevisiae tim10-1 ts strain growth, BacTiter-Glo, 24 h | inhibition, % at 20 µM | 330,000 tested, 2.2% active;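 active = inhibition of at least 40%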;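 also: mutant grown at 25 °C; 0% = DMSO wells with yeast and 100% = wells holding no yeast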
PfHsp90 set2 – growth inhibition of yeast expressing Plasmodium Hsp90. S. cerevisiae expressing PfHsp90, BacTiter-Glo ATP, 48 h; yeast lacking PDR1 and PDR3 efflux regulators. inhibition, % at 9.4 µM. 310,000 tested, 0.32% active. AID 504621;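 active = every replicate shows inhibition above about 80%, whatever the replicate mean, limit read from the data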;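 also: 0% = DMSO neutral controls and 100% = 20 µM radicicol positive controls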
NALP3 yeast conf – confirmation of NALP3 inhibitors in yeast. shares compounds with NLRP3 yeast inh. inhibition, % at 10 µM. yeast expressing human NALP3, luminescence. 1,300 tested, 81% active. AID 435006; in the data active = inhibition above about 48%
Casp1-ASC yeast – active in yeast caspase-1-ASC counter-screen for NALP3 inhibitors. inhibition, % at 10 µM. 1,000 tested, 66% active. shares compounds with NLRP3 yeast inh. yeast expressing Caspase-1-ASC, luminescence counter screen
NALP3 retest – confirmation retest of NALP3 inhibitors in yeast; shares compounds with NLRP3 yeast inh; yeast expressing human NALP3, luminescence read-out; inhibition, % at 10 µM; 1,000 tested, 53% active; AID 488794
tim10-1 confirm – confirmation of tim10-1 mutant yeast growth inhibitors. shares compounds with tim10-1 inh. S. cerevisiae tim10-1 ts strain growth, BacTiter-Glo, 24 h. inhibition, % at 20 µM. 7,400 tested, 56% active;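 active = inhibition of yeast growth at or above a set limit in either of two repeat tests at 20 µM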;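 also: tim10-1 mutant grown at permissive 25 °C to find synthetic lethal compounds; 0% = DMSO yeast wells and 100% = medium wells without yeast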
TIM10 conf – TIM10 yeast growth inhibition, confirmed | shares compounds with TIM10 inh | S. cerevisiae tim10 strain growth, BacTiter-Glo luminescence, 24 h | inhibition, % at 10 µM | 4,600 tested, 63% active | AID 463215;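 active = inhibition of yeast growth at or above a set limit in either of two replicates at 10 µM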;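 also: this counterscreen used the strain with wild-type TIM10; 0% = yeast with DMSO and 100% = medium wells lacking yeast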
tim23-1 conf – tim23-1 yeast growth inhibition, confirmed; shares compounds with tim23-1 inh; S. cerevisiae tim23-1 growth, BacTiter-Glo luminescence, 24 h; inhibition, % at 20 µM; 4,400 tested, 83% active;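 active = inhibition above about 39% in either of two replicate wells at 20 µM, limit read from the data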;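 also: temperature-sensitive tim23-1 mutant grown at 25 °C; 0% = DMSO wells with yeast and 100% = medium wells without yeast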
Active calls of the source: *; x = not tested or not shown. A selection: hits, their analogues and other compounds. The true share with any hit is near 4.6%. Rule as the data show it, unless noted: active = inhibition above about 50%; inactive = the rest.

SMILES	NLRP3 yeast inh	TIM10 inh	SKKanGAS inh	tim23-1 inh	tim10-1 inh	PfHsp90 set2	NALP3 yeast conf	Casp1-ASC yeast	NALP3 retest	tim10-1 confirm	TIM10 conf	tim23-1 conf
CCCN1CCC2(CC1)C(C#N)=C(N)Oc1c2sc2nc(C)cc(C)c12	22	-7	10	10	0	25	x	x	x	x	x	x
COc1cc2oc3ccccc3c(=O)c2cc1OC	62*	7	-11	63*	43*	-11	72*	55*	59*	21	x	53*
Cc1cc(C)n(-c2nc(NCC(C)O)c3c4c(sc3n2)CCCC4)n1 (configuration not stated)	15	24	0	39	36	-5	x	x	x	x	x	x
Cc1nc(Nc2nc3c(c(=O)[nH]2)CCC3)nc2ccccc12	77*	83*	23	64*	60*	-40	71*	47	41	72*	75*	62*
O=C(CSc1nc2ccccc2o1)Nc1cc(C(F)(F)F)ccc1N1CCOCC1	15	20	2	17	39	-22	x	x	x	x	x	x
COc1cccc(C(=O)Nc2ccc(-n3nncc3C(C)(C)C)cc2)c1	14	22	-2	31	34	x	x	x	x	x	x	x
CC(/C=N/NC(=O)c1cccs1)=C\c1ccccc1	54*	8	10	53*	-16	21	69*	63*	53*	x	x	48*
COc1ccc(C(=O)COc2cccc(NC(=O)c3ccco3)c2)cc1	23	37	-4	33	24	1	x	x	x	x	x	x
CC(C)(C)n1nc(-c2ccc(Cl)cc2)c2c(N)ncnc21	88*	50*	2	63*	23	60	94*	95*	90*	x	47*	62*
O=C(CCN1CCC(c2cccs2)=N1)c1cccs1	90*	63*	16	63*	41*	x	90*	96*	87*	30	69*	84*
O=C(NC1CCCC1)C(c1ccccc1)N(Cc1ccccc1)C(=O)c1csnn1 (configuration not stated)	8	23	1	17	7	-10	x	x	x	x	x	x
Cc1cc(C(=O)N/N=C/C(Cl)=C/c2ccccc2)c(C)o1	-5	-24	6	0	-25	11	x	x	x	x	x	x
O=C(Nc1ccc(F)cc1)c1cc2ccccc2o1	24	3	-4	12	8	-5	x	x	x	x	x	x
Cc1nc2ccccc2n1CCOc1ccccc1	28	5	2	11	11	-2	x	x	x	x	x	x
O=C(NCc1n[nH]c(=S)n1-c1cccc(Cl)c1)c1ccc(S(=O)(=O)N2CCCCC2)cc1	25	-4	9	9	12	-107	x	x	x	x	x	x
CC(C)(C)c1ccc(-c2conc2N)cc1	59*	43*	-6	46	55*	-33	69*	66*	48	41*	47*	x
Cc1ccc(Sc2ccc(NC(=O)CCl)cc2)c(C)c1	58*	59*	-8	37	39	x	69*	78*	58*	x	43*	x
O=Cc1cn(-c2ccccc2)nc1-c1ccc2c(c1)OCCO2	50*	47*	x	72*	53*	26	57*	52*	60*	59*	62*	78*
CC1CCc2c(sc3ncnc(NCCCOC(C)C)c23)C1 (configuration not stated)	19	13	1	43	40	6	x	x	x	10	x	x
CN(CC(=O)Nc1cccc(F)c1)C(=O)c1cc(S(=O)(=O)N2CCN(c3ccccc3)CC2)ccc1Cl	15	9	x	4	6	4	x	x	x	x	x	x
O=C(NC(=S)Nc1cnc2ccccc2c1)c1ccccc1	73*	51*	-6	53*	18	8	64*	65*	59*	x	54*	69*
Cc1ccc(Nc2c(-c3ccccn3)nc3cc(C)ccn23)cc1	53*	25	101*	57*	36	4	63*	50*	41	x	x	50*
CCNC(=O)c1c(O)c2ccccc2[nH]c1=O	68*	27	-1	54*	13	26	79*	53*	71*	x	x	41*
CCc1nnc(NC(=O)c2cc3c(s2)CCCCC3)s1	-5	-2	1	-10	11	-3	x	x	x	x	x	x
N#C/C(=C\c1ccc([N+](=O)[O-])cc1)c1ccccn1	55*	52*	-3	65*	46*	-85	56*	39	49	60*	57*	58*
SMILES	NLRP3 yeast inh	TIM10 inh	SKKanGAS inh	tim23-1 inh	tim10-1 inh	PfHsp90 set2	NALP3 yeast conf	Casp1-ASC yeast	NALP3 retest	tim10-1 confirm	TIM10 conf	tim23-1 conf
O=C(NC(=S)Nc1ccccc1F)C1CCCCC1	52*	31	3	54*	40*	x	72*	72*	63*	21	x	48*
COc1cc(CNCCc2ccccc2)ccc1OCc1ccc(Cl)nc1	50*	55*	2	7	2	0	42	46	51*	x	-4	x
COCCn1c(SCC(=O)Nc2c(C)n(C)n(-c3ccccc3)c2=O)nnc1-c1ccncc1	-27	7	x	-15	-4	-12	x	x	x	x	x	x
CC(C)(C)n1nc(-c2ccc(F)cc2)c2c(N)ncnc21	93*	69*	-12	73*	38	36	93*	96*	92*	x	51*	61*
COc1cccc(NC(=O)c2ccccc2)c1	53*	30	x	57*	12	3	72*	49	54*	x	x	64*
O=S(=O)(c1ccccc1)N1CCN(c2ccnc3cc(Cl)ccc23)CC1	2	16	3	63*	58*	10	x	x	x	53*	x	66*
Cc1nc2nc(-c3cccs3)[nH]c2cc1Br	54*	13	18	61*	-7	30	76*	60*	63*	x	x	55*
CCCS(=O)(=O)N1CCCC(C(=O)Oc2ccc(C)c(C)c2)C1 (configuration not stated)	8	7	-5	19	6	-19	x	x	x	x	x	x
Cc1oc(-c2ccccc2Cl)nc1CN1CCCCC1c1cccnc1 (configuration not stated)	-3	12	-10	38	25	-8	x	x	x	x	x	x
C#CCOC(=O)c1cc(Cl)c(=O)n(Cc2ccc(Cl)cc2Cl)c1	19	-5	16	35	32	-44	x	x	x	x	x	x

Bioassay records: PubChem BioAssay, several laboratories
